Results filed as inconclusive are left out. A number with no mark means an inactive call. The source made the active and inactive calls. Calls follow the shape of the dose curve; as a rule, active = well fitted curve in the direction sought with a large enough effect; inconclusive = small, poorly fitted or top-dose-only effect, or another doubt; inactive = no such curve, though single readings can be large; an effect the other way counts as inactive or inconclusive.
Assays:
[1] = Quantitative High-Throughput drug screen in 47 multiple myeloma cell lines against the NCATS MIPE library collection: KMS34_JCRB cell viability assay (AID 1918985); also: nearly all actives have a fitted effect of over 40% in size; also: potency is read from the fitted curve at half-maximal effect
In short: (§1)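 500 cells/well per myeloma line exposed to pinned MIPE 4.0 compounds for 48 h at 37 °C, 5% CO2. Viability read as ATP by CellTiter-Glo luminescence, normalised to DMSO-only (100%) and media-only (0%) wells.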

[2] = Quantitative High-Throughput drug screen in 47 multiple myeloma cell lines against the NCATS MIPE library collection: OCIMY5_PLB cell viability assay (AID 1918988); also: nearly all actives have a fitted effect of over 65% in size; also: potency is read from the fitted curve at half-maximal effect
In short: as §1

[3] = Quantitative High-Throughput drug screen in 47 multiple myeloma cell lines against the NCATS MIPE library collection: XG6_PLB cell viability assay (AID 1919865); also: nearly all actives have a fitted effect of over 40% in size; also: potency is read from the fitted curve at half-maximal effect
In short: as §1

[4] = Quantitative High-Throughput drug screen in 47 multiple myeloma cell lines against the NCATS MIPE library collection: XG1_PLB cell viability assay (AID 1919866); also: nearly all actives have a fitted effect of over 35% in size; also: potency is read from the fitted curve at half-maximal effect
In short: as §1

[5] = Quantitative High-Throughput drug screen in 47 multiple myeloma cell lines against the NCATS MIPE library collection: PE2_PLB cell viability assay (AID 1919869); also: nearly all actives have a fitted effect of over 35% in size; also: potency is read from the fitted curve at half-maximal effect
In short: as §1

[6] = Quantitative High-Throughput drug screen in 47 multiple myeloma cell lines against the NCATS MIPE library collection: PCM6_Riken cell viability assay (AID 1919870); also: nearly all actives have a fitted effect of over 30% in size; also: potency is read from the fitted curve at half-maximal effect
In short: as §1

[7] = Quantitative High-Throughput drug screen in 47 multiple myeloma cell lines against the NCATS MIPE library collection: RPMI8226_ATCC cell viability assay (AID 1919871); also: nearly all actives have a fitted effect of over 30% in size; also: potency is read from the fitted curve at half-maximal effect
In short: as §1

[8] = Quantitative High-Throughput drug screen in 47 multiple myeloma cell lines against the NCATS MIPE library collection: OCIMY7_PLB cell viability assay (AID 1918987); also: nearly all actives have a fitted effect of over 65% in size; also: potency is read from the fitted curve at half-maximal effect
In short: as §1

[9] = Quantitative High-Throughput drug screen in 47 multiple myeloma cell lines against the NCATS MIPE library collection: SKMM1_PLB cell viability assay (AID 1919863); settings: SKMM1 myeloma viability, CellTiter-Glo ATP, 48 h; viability: stronger effect = lower value; also: nearly all actives have a fitted effect of over 35% in size; also: potency is read from the fitted curve at half-maximal effect; as to viability: series mostly up to about 46 µM
In short: as §1

[10] = Quantitative High-Throughput drug screen in 47 multiple myeloma cell lines against the NCATS MIPE library collection: VP6_DJ cell viability assay (AID 1919867); also: nearly all actives have a fitted effect of over 40% in size; also: potency is read from the fitted curve at half-maximal effect
In short: as §1

[11] = Quantitative High-Throughput drug screen in 47 multiple myeloma cell lines against the NCATS MIPE library collection: KMS11_JCRBsus cell viability assay (AID 1919873); also: nearly all actives have a fitted effect of over 50% in size; also: potency is read from the fitted curve at half-maximal effect
In short: as §1

[12] = KB-8-5-11 P-gp reporter qHTS against the NCATS DSHEA and TCM libraries (AID 1919977); also: 0% is about no effect
In short: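 CellTiter-Glo luminescence after ~72 h exposure at 37C gave viability of KB-8-5-11 cells, the P-gp-overexpressing subline. Substances were titrated; colchicine was omitted from assay medium.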

SMILES	Potency [1]	Potency [2]	Potency [3]	Potency [4]	Potency [5]	Potency [6]	Potency [7]	Potency [8]	Potency [9]	Potency [10]	Potency [11]	viability [9] [%]	outcome [12]
CC1=C2C[C@@H]3[C@@H](CC=C4C[C@@H](O)CC[C@@]43C)[C@@H]2CC[C@]12O[C@H]1C[C@H](C)CN[C@H]1[C@H]2C	inactive	11.8 µM (active)	inactive	inactive	inactive	inactive	6.62 µM (active)						
N[C@@H](Cc1ccc(N(CCCl)CCCl)cc1)C(=O)O	16.6 µM (active)	9.35 µM (active)	1.18 µM (active)	7.43 µM (active)	3.32 µM (active)	3.72 µM (active)		0.662 µM (active)	26.4 µM (active)	11.8 µM (active)	23.5 µM (active)		
O=P1(NCCCl)OCCCN1CCCl (configuration not stated)		18.7 µM (active)	16.6 µM (active)			inactive		8.33 µM (active)		6.62 µM (active)			
CCCC(C)(COC(N)=O)COC(=O)NC(C)C (configuration not stated)		inactive		inactive	inactive	inactive	inactive	inactive		inactive			
Cc1cccc(C)c1NC(=O)CN1CCCC1=O	inactive	inactive	inactive		inactive	inactive	inactive	inactive			inactive	118	
COc1ccc2c(c1OC)CN1CCc3cc4c(cc3C1C2)OCO4 (configuration not stated)	inactive		20.9 µM (active)	14.8 µM (active)		16.6 µM (active)	inactive	inactive		5.9 µM (active)		104	
O=c1c(O)c(-c2ccc(O)c(O)c2)oc2cc(O)cc(O)c12													inactive
O=C(O)C(=O)c1cn(Cc2ccccc2)c2ccc(-c3ccc(OC(F)(F)F)cc3)cc12	inactive			9.35 µM (active)		16.6 µM (active)	inactive		3.72 µM (active)				
CN(C)[C@@H]1C(=O)C(C(N)=O)=C(O)[C@@]2(O)C(=O)C3=C(O)c4c(O)cccc4[C@@](C)(O)[C@H]3C[C@@H]12			inactive	inactive	inactive	inactive	5.9 µM (active)				inactive		
CN(C)CCN(C)CCc1ccc(Cl)c(Cl)c1		inactive	inactive	inactive			inactive			inactive	inactive		
CNC(=O)N1N=C(c2ccc(N)cc2)c2cc3c(cc2CC1C)OCO3 (configuration not stated)		3.72 µM (active)	7.43 µM (active)		7.43 µM (active)	13.2 µM (active)		1.48 µM (active)	5.26 µM (active)	2.64 µM (active)			
Cn1cc(C2=C(c3cn(C4CCN(Cc5ccccn5)CC4)c4ccccc34)C(=O)NC2=O)c2ccccc21	10.5 µM (active)	7.43 µM (active)	2.96 µM (active)	5.26 µM (active)	8.33 µM (active)	9.35 µM (active)	inactive	3.72 µM (active)		11.8 µM (active)		86.1	
Fc1ccc(C(OCCN2CCN(CCCc3ccccc3)CC2)c2ccc(F)cc2)cc1		13.2 µM (active)	7.43 µM (active)	7.43 µM (active)	13.2 µM (active)	10.5 µM (active)	18.7 µM (active)	7.43 µM (active)	23.5 µM (active)	9.35 µM (active)	11.8 µM (active)		
Cc1sc2c(c1C)C(c1ccc(Cl)cc1)=N[C@@H](CC(=O)OC(C)(C)C)c1nnc(C)n1-2	0.235 µM (active)	0.132 µM (active)	7.43 µM (active)	0.187 µM (active)	1.18 µM (active)	2.96 µM (active)			0.372 µM (active)	0.0833 µM (active)	0.059 µM (active)		
COC[C@H]1OC(=O)c2coc3c2[C@@]1(C)C1=C(C3=O)C2CCC(=O)[C@@]2(C)C[C@H]1OC(C)=O (some centres not stated)	7.43 µM (active)	14.8 µM (active)	4.18 µM (active)	1.48 µM (active)	1.66 µM (active)	3.32 µM (active)	5.9 µM (active)	0.743 µM (active)	2.96 µM (active)	3.72 µM (active)	13.2 µM (active)		
O=C1CC[C@@]2(O)[C@H]3Cc4ccc(O)c5c4[C@@]2(CCN3CC2CC2)[C@H]1O5	inactive		inactive	inactive	inactive	inactive					inactive	110	
CNC(=O)c1ccc(N2C(=S)N(c3ccc(C#N)c(C(F)(F)F)c3)C(=O)C23CCC3)cc1F		1.32 µM (active)	1.05 µM (active)	1.32 µM (active)	9.35 µM (active)	7.43 µM (active)	inactive	2.96 µM (active)		8.33 µM (active)	inactive		

From PubChem BioAssay (NCATS)
